Source: ChEMBL document CHEMBL1157539, “Thousands of chemical starting points for antimalarial lead identification” (Nature, 2010)

The compounds below were run on Plasmodium falciparum (assay: GSK_TCMDC: Inhibition of Plasmodium falciparum 3D7 in whole red blood cells, using parasite LDH activity as an index of growth. Test compounds present at 2uM).
Assay type: functional

SMILES | Inhibition [%]
O=C(Cn1c(CCc2cccc(F)c2F)nc(=O)c2cccnc21)N(Cc1ccc(-c2ccc(C(F)(F)F)cc2)cc1)C1CCN(C2CCSCC2)CC1.O=C(O)C(O)C(O)C(=O)O | 100
Cc1nc2ccccc2n1C1CC2CCC(C1)N2CCCC1(c2ccccc2)CCN(C(=O)OCc2ccccc2)CC1.O=CO (stereo not drawn) | 90
O=C(Nc1ccc(Cl)cc1)Nc1ccc(-c2cccc(-c3nc4cc(F)ccc4[nH]3)c2)cc1 | 100

The compounds below were run on Plasmodium falciparum (assay: GSK_TCMDC: Inhibition of Plasmodium falciparum Dd2 in whole red blood cells, using parasite LDH activity as an index of growth. Test compounds present at 2uM).
Assay type: functional

SMILES | Inhibition [%]
CN1CCN(Cc2nc(-c3ccc4c(Nc5ccc(Oc6ccccc6)cc5)ccnc4c3)cs2)CC1 | 99
Cc1c(CNCCCNc2cc(=O)c3ccccc3[nH]2)sc(-c2ccco2)c1Br.Cl | 39
Br.CC1(C)NC(N)=NC(=N)N1OCCCCOc1ccccc1 | 95
COc1cccc(Cc2c(C)nc3nc(N)nc(N)c3c2C)c1.Cl | 1
Cc1cc(N[C@@H](Cc2ccccc2)C(=O)NCc2cccs2)nc(NCCc2ccccc2)n1.O=C(O)C(F)(F)F | 61
COc1cccc2c(Oc3ccccc3C)ccnc12 | 45
CN(c1ccc2c(c1)nc(NCc1ccccc1)n2C)c1ccnc(Nc2ccc(CS(C)(=O)=O)cc2)n1.Cl | 69
Cc1cc(F)ccc1-c1nc(NCC(O)CNCCc2ccccc2)nc2c1ccc(=O)n2-c1c(F)cccc1F.O=C(O)C(F)(F)F (stereo not drawn) | 100
O=C(NC1CCN(Cc2ccccc2)CC1)c1cc(-c2cccnc2)nc2ccc(Cl)cc12 | 26
COc1ccc(-c2nc3c(N)nc(N)nc3nc2-c2ccccc2Cl)cc1.COc1ccc(-c2nc3nc(N)nc(N)c3nc2-c2ccccc2Cl)cc1.Cl | 0
O=C(NCCCCN1CCCC2c3cccc(O)c3CCC21)c1ccc(-c2ccccc2)cc1 (stereo not drawn) | 4
O=C(Cn1cc(C=C2SC(=NC3CCCC3)N(C3CCCC3)C2=O)c2ccccc21)N1CCCC1 | 100
O=C(O)c1ccc2nc(-c3ccccn3)c(-c3ccccn3)nc2c1 | 18
Cc1cccc(CN2CCCC3(CCN(Cc4ccccc4O)C3)C2)c1 (stereo not drawn) | 76
CC(C)(C)c1ccc(NC(=O)c2cccc(CN3CCCN(Cc4cccc(C#N)c4)CC3)c2)cc1.O=C(O)C(F)(F)F | 12
CN1CCN(c2cc(NC(=O)c3ccc(-c4ccc(Cl)cc4)cc3)ccc2Cl)CC1 | 33
O=C(Nc1ccc(Cl)cc1)c1cc(Cl)ccc1NC(=O)C1CCc2ccccc2O1 (stereo not drawn) | 63
CCOc1cc2c(cc1S(=O)(=O)c1ccc(COc3ccc(C(F)(F)F)cc3)cc1)CCN(C)CC2.Cl | 14
Br.Oc1ccc(CCNCCCCNCCc2ccc(Cl)cc2)cc1O | 0
COc1ccc(CN2CCCC(C(=O)c3ccc(C(F)(F)F)cc3)C2)c(O)c1 (stereo not drawn) | 88

SMILES | Inhibition [%]
O=C(Nc1cccc(-c2cccc(-c3nc4cc(F)ccc4[nH]3)c2)c1)Nc1ccc(F)c(F)c1F | 100
O=C(O)C(F)(F)F.O=S(=O)(NCCN1CCCC1)c1ccc(-c2ccc(CNCc3ccccc3)cc2)s1 | 17
CN(CCO)Cc1ccc(-c2ccc(NS(=O)(=O)c3cccc4cccnc34)cc2)cc1.O=C(O)C(F)(F)F | 84
CCCCCCN1CCN(Cc2cccc(NC(=O)c3cc4ccccc4o3)c2)CC1.O=C(O)C(F)(F)F | 83
CN(C)c1ccc(C=Cc2ccc3ccccc3n2)c(Cl)c1 | 95
Cc1cc(-c2nc3ccc(C(=O)NCc4ccccc4)cc3n2C2CCN(C(=O)c3ccc(-c4ccccc4)cc3)CC2)ccn1 | 97
Cc1ccc(O)cc1Nc1ccnc2cc(-c3csc(CN(C)CCN(C)C)n3)ccc12 | 80
COc1cc(C(=O)NCCCN2CCN(c3cccc(Cl)c3)CC2)ccc1-c1cc2cc(Cl)c(Cl)cc2[nH]1 | 86
COC(=O)c1c(C#N)c(OC)cc(O)c1CSC[C@@H](CN1CCCCC1)Nc1nc(-c2ccc([N+](=O)[O-])cc2)cs1 | 77
N#Cc1ccc(N/C(=N\c2cccc(Cl)c2Cl)NCc2ccc(Cl)cc2Cl)c(O)c1 | 75
CCn1c(C2CCN(CCC3CCN(C(=O)/C=C/c4ccc(Cl)c(Cl)c4)CC3)CC2)nc2ccccc21 | 0
Cc1oc(-c2cccc(Oc3ccccc3)c2)nc1CN(Cc1cnn(C)c1)C(C)C | 61
O=C(Nc1ccccc1O)C1CCN(c2ncnc3cc(-c4ccc(F)cc4)sc23)CC1 | 94
COc1ccc(CC(=O)Nc2ccc(Nc3nc(C)cc(N4CCCC4)n3)cc2)cc1 | 65
CCN(CCCN1CCCCC1)c1cc(C)nc(Nc2cc(C)ccc2C)n1.O=C(O)C(F)(F)F | 42
O=C(O)C(F)(F)F.O=S(=O)(NCCN1CCCC1)c1ccc(-c2cccc(CNC3Cc4ccccc4C3)c2)cc1 | 57
O=C(Nc1ccc(C(F)(F)F)cc1)NC1CCN(c2ccnc3ccccc23)CC1.O=C(O)C(F)(F)F | 62
O=C(Cn1c(CCc2cccc(F)c2F)nc(=O)c2cccnc21)N(Cc1ccc(-c2ccc(C(F)(F)F)cc2)cc1)C1CCN(C2CCSCC2)CC1.O=C(O)C(O)C(O)C(=O)O | 63
Cc1nc2ccccc2n1C1CC2CCC(C1)N2CCCC1(c2ccccc2)CCN(C(=O)OCc2ccccc2)CC1.O=CO (stereo not drawn) | 29
O=C(Nc1ccc(Cl)cc1)Nc1ccc(-c2cccc(-c3nc4cc(F)ccc4[nH]3)c2)cc1 | 96
